The results in this text go back to PubChem BioAssay (NCI).

The panel holds about 83,000 compounds, 20% with a hit somewhere; the sample as a whole holds those more often.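 48-hour exposure, single concentration, 96-well plates; percent growth endpoint where 0 means no net growth. Active: below 10.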 Unmarked numbers belong to inactive results. Activity calls are given as the source filed them.

Some test systems named below: SK-MEL-2 melanoma; EKVX NSCLC; SN12C renal; UO-31 renal; ACHN renal; CAKI-1 renal; A498 renal; CCRF-CEM leukemia; MOLT-4 leukemia; TK-10 renal.
Holding throughout (test): NCI-60 one-dose screen, 48 h (100 = growth as untreated, 0 = no growth, -100 = all killed)
Common to all, as to details: 10 µM

For `CC(=O)Nc1nc(C)c(C(=O)NNC=O)s1`, the growth in the assay on SK-MEL-2 melanoma was 62.7%; in the assay with EKVX NSCLC, 101%; with SN12C renal, 98.7%; in the assay with UO-31 renal it was 100%; in the assay on ACHN renal, 108%; in the assay with CAKI-1 renal, 109%. Further, the growth in the assay on A498 renal was 104%; in the assay on CCRF-CEM leukemia it was 101%; with MOLT-4 leukemia it was 98.1%.
Take `O=C(/C=C/c1ccc(Cl)cc1)c1ccc(Br)cc1`: the growth is 104% with SK-MEL-2 melanoma; 97.2% with EKVX NSCLC; 90% in the assay with UO-31 renal; 81.2% in the assay on TK-10 renal; 104% with ACHN renal; 101% in the assay on CAKI-1 renal. Further, the growth was -44.1% (active) with A498 renal, 110% in the assay on CCRF-CEM leukemia and 97.7% with MOLT-4 leukemia.
For the compound `CC(=O)Nc1ccc(Sc2ccc(NC(C)=O)cc2)cc1`, the growth in the assay with SK-MEL-2 melanoma is 98.9%; in the assay on EKVX NSCLC, 96.3%; in the assay on UO-31 renal, 81%; in the assay with TK-10 renal, 92.2%; in the assay on ACHN renal, 95.9%; in the assay on CAKI-1 renal, 95.3%. Further, the growth in the assay on A498 renal is 106%; in the assay with CCRF-CEM leukemia it was 89.8%; in the assay on MOLT-4 leukemia it was 71.6%.
`C[N+]1=C(/C=C/c2ccc(I)cc2)C(C)(C)c2ccccc21`: the growth with SK-MEL-2 melanoma is 95.6%; in the assay on EKVX NSCLC, 91.5%; with UO-31 renal, 83.5%; in the assay with TK-10 renal it was 89.2%; in the assay on ACHN renal, 94.7%; with CAKI-1 renal, 94.4%. Also, the growth in the assay on A498 renal is 104%; in the assay on CCRF-CEM leukemia, 2.26% (active).
As to `CCCCOCC(=O)NC(NP(=O)(N(C)C)N(C)C)C(Cl)(Cl)Cl` (centres undefined), the growth in the assay on SK-MEL-2 melanoma is 107%; in the assay on EKVX NSCLC it was 98.1%; in the assay on SN12C renal, 110%; with UO-31 renal it was 92%; in the assay on ACHN renal it was 143%; in the assay on CAKI-1 renal, 92.3%. Further, the growth with A498 renal is 118%; with MOLT-4 leukemia, 99.5%.
On to `COc1ccc(-c2csc(-c3cc(Cl)cc(Cl)c3Cl)n2)cc1`, for which the growth with SK-MEL-2 melanoma was 96.3%; in the assay with EKVX NSCLC it was 80.5%; in the assay on SN12C renal, 91.3%; in the assay on TK-10 renal, 118%; with ACHN renal, 89.7%; in the assay on CAKI-1 renal, 85.9%. The growth was 52.1% in the assay with A498 renal, 97.4% in the assay on CCRF-CEM leukemia and 89% in the assay with MOLT-4 leukemia.
For the compound `O=C(O)c1ccccc1C(=O)c1cccc2c(F)cccc12`, the growth in the assay with SK-MEL-2 melanoma is 103%; with EKVX NSCLC, 108%; with UO-31 renal, 87.1%; in the assay with TK-10 renal, 110%; in the assay with ACHN renal, 98.2%; in the assay with CAKI-1 renal it was 104%. Besides, the results for the growth with A498 renal, with CCRF-CEM leukemia and with MOLT-4 leukemia were 130%, 92.3% and 93.1%, respectively.
`COC(=O)[C@]12CC[C@@H](C)[C@H](C)[C@@H]1C1=CC[C@@H]3[C@@]4(C)C[C@@H](O)[C@H](O)[C@@](C)(CO)[C@@H]4[C@H](O)C[C@@]3(C)[C@]1(C)CC2`: the growth was -88.2% (active) in the assay with SK-MEL-2 melanoma; -33.1% (active) in the assay on EKVX NSCLC; -52.2% (active) in the assay with UO-31 renal; -56.9% (active) in the assay on TK-10 renal; -48.3% (active) with ACHN renal; 0.468% (active) in the assay with CAKI-1 renal. In addition, the growth is -80.2% (active) in the assay on A498 renal, -43.7% (active) with CCRF-CEM leukemia and -51.9% (active) in the assay on MOLT-4 leukemia.
As for `CC(=O)OC1Oc2ccccc2-c2oc(=O)c(-c3cc(=O)oc4cc(O)ccc34)cc21` (centres undefined), the growth with SK-MEL-2 melanoma is 87.3%; with EKVX NSCLC, 86.6%; in the assay with SN12C renal it was 95.6%; with TK-10 renal it was 82.5%; in the assay with ACHN renal, 85.8%; in the assay on CAKI-1 renal, 93.7%. Also, the results for the growth with A498 renal, in the assay on CCRF-CEM leukemia and in the assay on MOLT-4 leukemia were 54.8%, 32.1% and 42.8%, respectively.
`C[C@]12CC[C@H]3[C@@H](CCC4=CC(=O)CC[C@@]43C)[C@@H]1CC[C@@H]2c1csc(N)n1`: the growth with SK-MEL-2 melanoma was 62.9%; in the assay with EKVX NSCLC it was 23.6%; in the assay on SN12C renal, 71.8%; in the assay on UO-31 renal, 44%; with ACHN renal, 77.2%; with CAKI-1 renal, 47.3%. Further, the growth in the assay on A498 renal is 84.3%; in the assay on CCRF-CEM leukemia it was 42.1%.
As for `Clc1cc(Cl)c(Cl)c(-c2nc(-c3cccnc3)cs2)c1`, the growth is 99.3% with SK-MEL-2 melanoma; 93.2% with EKVX NSCLC; 94.2% with SN12C renal; 82.6% in the assay with TK-10 renal; 61.5% in the assay with ACHN renal; 48.7% in the assay on CAKI-1 renal. Moreover, the growth with A498 renal was 104%; with CCRF-CEM leukemia it was 62.6%; in the assay with MOLT-4 leukemia, 56.9%.
Regarding `O=C(CSc1nnc(-c2ccc(Cl)cc2)o1)c1ccccc1`, the growth in the assay on SK-MEL-2 melanoma is 104%; with EKVX NSCLC, 102%; with UO-31 renal, 98.1%; in the assay on TK-10 renal, 97.5%; in the assay on ACHN renal it was 101%; in the assay with CAKI-1 renal it was 99.3%. For the same compound, the growth with A498 renal is 106%; in the assay on CCRF-CEM leukemia, 94.3%; in the assay with MOLT-4 leukemia, 104%.
In the case of `C=CCc1cc(Nc2c3ccc(Cl)cc3nc3ccc(OC)cc23)cc(CN(CC)CC)c1O`, the growth was 18.5% in the assay with SK-MEL-2 melanoma; 0.403% (active) in the assay on EKVX NSCLC; 5.47% (active) with UO-31 renal; 12.7% with TK-10 renal; 4.15% (active) in the assay with ACHN renal; 7.85% (active) in the assay with CAKI-1 renal. The growth with A498 renal was 20.6%; in the assay with CCRF-CEM leukemia, 5.06% (active); with MOLT-4 leukemia, -20.3% (active).
For `Nc1cc(O)cc(O)c1`, the growth was 98.7% in the assay on SK-MEL-2 melanoma; 97.1% in the assay with EKVX NSCLC; 97.8% in the assay with UO-31 renal; 87.4% with TK-10 renal; 105% in the assay on ACHN renal; 96.2% with CAKI-1 renal. The growth in the assay with A498 renal is 116%; in the assay on CCRF-CEM leukemia it was 114%; in the assay with MOLT-4 leukemia it was 104%.
`CCCCCCCOc1cccc(/C=C2/C(=O)N=C3SCCCN32)c1`: the growth with SK-MEL-2 melanoma is 83%; in the assay with EKVX NSCLC, 74.2%; with UO-31 renal, 61.9%; with TK-10 renal it was 75.7%; with ACHN renal it was 79.2%; in the assay with CAKI-1 renal, 84.9%. Further, the growth is 97.6% in the assay on A498 renal, 60.4% in the assay with CCRF-CEM leukemia and 50.2% in the assay on MOLT-4 leukemia.
With `Cc1ccc2c(c1)-c1cc(C)nn1-c1ccc(C#N)cc1O2`, the growth is 44.7% in the assay with SK-MEL-2 melanoma; 65.7% with EKVX NSCLC; 47.4% in the assay with UO-31 renal; 84.1% in the assay on TK-10 renal; 91.5% in the assay on ACHN renal; 71.9% in the assay on CAKI-1 renal. Besides, the growth in the assay on A498 renal is 47.2%; with CCRF-CEM leukemia, 46.2%; in the assay with MOLT-4 leukemia, 49.6%.
In the case of `c1ccc(CNc2nc(Nc3ccc(-c4nc5ccccc5[nH]4)cc3)c3cn[nH]c3n2)cc1`, the growth in the assay on SK-MEL-2 melanoma is -59.2% (active); in the assay with EKVX NSCLC it was 18%; in the assay on UO-31 renal, 29.9%; in the assay with TK-10 renal it was 20.4%; with ACHN renal, -5.37% (active); in the assay with CAKI-1 renal, 7.33% (active). In addition, the growth in the assay with A498 renal was 27.6%; in the assay on CCRF-CEM leukemia it was 9.8% (active); in the assay on MOLT-4 leukemia, -39.7% (active).
In the case of `Nc1cc2c(cc1Cl)-c1ccc(Cl)cc1C2=O`, the growth in the assay on SK-MEL-2 melanoma is 95.7%; with EKVX NSCLC, 67.7%; in the assay with UO-31 renal, 61.6%; with TK-10 renal, 117%; with ACHN renal, 98.4%; in the assay on CAKI-1 renal, 96.4%. Besides, the growth is 95.7% in the assay with A498 renal, 86.1% with CCRF-CEM leukemia and 81.4% in the assay with MOLT-4 leukemia.
